Reference: PubChem BioAssay
Calls of active or inactive are those of the source. Unless noted, no rule for the calls is given here.

What was measured:
[1] = inhibitors of CD8+ T cell-vesicle binding, pilot screen, LFA-1/ICAM-1 modulator project, MLPCN validation set, flow cytometry (AID 2523;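 active = response below a set limit, under 55% cells CD8-positive and vesicle-bound, and CD8 cells' 90th-percentile brightness under 279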;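 as to vesicle binding response: mean PE anti-B7-1 fluorescence of CD8+ cells relative to row control; 100% = QL9-loaded vesicles with DMSO vehicle in the same plate row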); conditions: 2C mouse CD8+ T cells, at 7 µM, stronger effect = lower value; double positive events: measured here: CD8+/vesicle+ event percentage
[2] = target: Integrin beta-1 (Homo sapiens) + Integrin alpha-4 (Homo sapiens) (UniProt P13612+P05556); experiment: inhibition of HUTS-21 binding to VLA-4, pilot screen, VLA-4 allosteric modulator project, U937 cells, HUTS-21 mAb, flow cytometry, validation set (AID 2674;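 active = inhibition above 50%, about 3 SD of the validation set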;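 also: antibody binding induced by the VLA-4 ligand LDV present at three times its Kd; 0% = LDV ligand with antibody and no compound and 100% = antibody without LDV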); conditions: HUTS-21 LIBS mAb binding, at 6.7 µM, stronger effect = higher value
[3] = superoxide lowering in aged yeast cells, pilot screen, validation compound set (AID 2706;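 active = superoxide response below 65% of plate, a cut near 3 SD across the whole screen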;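 also: yeast exposed to compound for one week at 30 degrees C before staining; 100% = mean of all compound wells on the same plate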); conditions: S. cerevisiae aging, superoxide DHE fluorescence; at 10 µM; stronger effect = lower value
[4] = target: Beta-adrenergic receptor kinase 1 (Homo sapiens) (UniProt P25098); experiment: GRK2 binders displacing RNA aptamer, biochemical, validation, human GRK2, bead flow cytometry (AID 488806;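 active = aptamer binding inhibition above 30%, about 3 SD of noise from non-fluorescent compounds; inactive = inhibition at or below 30%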); conditions: bead-bound GRK2, FAM-aptamer displacement, at 10 µM, stronger effect = higher value
[5] = target: AP-2 complex subunit beta (Homo sapiens) (UniProt P63010); experiment: inhibitors of arrestin peptide binding to AP2, pilot screen, biochemical, validation set, GST-AP2 beads, flow cytometry (AID 504541;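 active = inhibition above 54%, about 3 SD of non-fluorescent compounds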;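 also: AP2 carries R879A mutation and is captured from E. coli lysate; bead-bound FITC arrestin peptide fluorescence measuring arrestin peptide binding to AP2; 0% = DMSO wells and 100% = excess unlabeled arrestin peptide control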); conditions: FITC arrestin peptide, at 10 µM, stronger effect = higher value
[6] = yeast V-ATPase proton transport modulators, S. cerevisiae, pHLuorin, HTS validation (AID 504600; in the data active = response above about 15%;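 also: plate controls were DMSO for no effect and reference compound for full effect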); conditions: S. cerevisiae pHLuorin cytosolic pH, at 10 µM, stronger effect = higher value
[7] = system: anti-desmoglein-3 scFv antibody binding to human DSG3; experiment: inhibitors of anti-DSG3 scFv binding to DSG3, pilot screen, biochemical, validation compound set, bead-based, flow cytometry (AID 588368;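 active = binding below the plate cutoff, the plate median minus 3 SD, with a reading above zero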;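 also: signal is the median channel fluorescence of bead-bound GFP antibody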); conditions: Protein G beads, DSG3-Fc, scFv-GFP binding, at 10 µM, stronger effect = lower value
[8] = system: Botulinum neurotoxin type F light chain protease (Clostridium botulinum); experiment: Botulinum neurotoxin type F light chain protease inhibition, multiplex microsphere flow cytometry, validation set (AID 588459); conditions: multiplex microsphere protease substrate cleavage assay, at 10 µM, stronger effect = higher value
[9] = target: Botulinum neurotoxin type A (Clostridium botulinum) (UniProt P0DPI0); experiment: BoNT/A light chain protease inhibitors, biochemical, multiplex microsphere flow cytometry, validation set (AID 588460); conditions: at 10 µM, stronger effect = higher value
[10] = target: Lethal factor (Bacillus anthracis) (UniProt P15917); experiment: Lethal factor protease inhibitors, Bacillus anthracis, multiplex microsphere cleavage assay, validation set (AID 588461); conditions: flow cytometry, at 10 µM, stronger effect = higher value
[11] = inhibitors of fungal efflux pumps CDR1, CDR2, MDR1, pilot screen, validation compound set, multiplex, phenotypic (AID 588506;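 active = efflux inhibition above 0.42, the validation set average plus 4 SD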;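 also: Nile Red retained in cells so higher fluorescence means more efflux inhibition; 0 = negative control wells and 1 = enniatin B 25 µM full block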); conditions: S. cerevisiae pump-expressing triplex, Nile Red efflux flow cytometry; at 10 µM; stronger effect = higher value
[12] = target: ATP-binding cassette sub-family B member 6 (Homo sapiens) (UniProt Q9NP58); experiment: ABCB6 transporter inhibitors, pilot screen, K562-ABCB6 cells, flow cytometry, validation set (AID 588550;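 active = inhibition above the screen-wide mean plus 3 SD, about 51%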;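 also: 0% = DMSO wells and 100% = benzethonium chloride 70 µM positive control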); conditions: K562-ABCB6 porphyrin accumulation, 1 h, at 10 µM, stronger effect = higher value
[13] = promoters of myeloid differentiation in arrested cells, primary screen, cell-based, GFP/MAC1 double positive, flow cytometry, validation set (AID 588685;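 active = differentiation response of at least 50%, scaled between solvent and reference control, from cells with both markers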;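 also: compound exposure lasts four days before antibody staining and flow analysis; 0% = DMSO wells and 100% = 5 µM fulvestrant positive control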); conditions: ER-HoxA9 marrow cells, stronger effect = higher value
[14] = RPL19A-GFP modulators, yeast TOR pathway, confirmation, cell-based, S. cerevisiae, flow cytometry, cherry picks, mother/daughter gates (AID 2270;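 active = GFP response below 50% of the DMSO control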); conditions: S. cerevisiae RPL19A-GFP strain, 3 h, at 10 µM, stronger effect = lower value, 100 = same GFP as DMSO wells
[15] = LAP4-GFP expression modulators in yeast, confirmation, cell-based, cherry picks, flow cytometry, mother/daughter gates (AID 2271;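 active = GFP response above 150% of the DMSO control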;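 also: ratio of sample to DMSO plate mean so 100% equals DMSO level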); conditions: S. cerevisiae LAP4-GFP strain, 3 h, at 10 µM, stronger effect = higher value
[16] = modulators of CIT2-GFP expression in yeast, confirmation, S. cerevisiae, GFP fusion, cherry picks, mother/daughter gates (AID 2274;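 active = GFP response above 150% of the DMSO level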); conditions: S. cerevisiae CIT2-GFP strain, flow cytometry, 3 h, at 10 µM, stronger effect = higher value
[17] = measured here: daughter cell gate
[18] = measured here: mother cell gate

Sequence of Lethal factor (Bacillus anthracis) (P15917 whole entry, looked up): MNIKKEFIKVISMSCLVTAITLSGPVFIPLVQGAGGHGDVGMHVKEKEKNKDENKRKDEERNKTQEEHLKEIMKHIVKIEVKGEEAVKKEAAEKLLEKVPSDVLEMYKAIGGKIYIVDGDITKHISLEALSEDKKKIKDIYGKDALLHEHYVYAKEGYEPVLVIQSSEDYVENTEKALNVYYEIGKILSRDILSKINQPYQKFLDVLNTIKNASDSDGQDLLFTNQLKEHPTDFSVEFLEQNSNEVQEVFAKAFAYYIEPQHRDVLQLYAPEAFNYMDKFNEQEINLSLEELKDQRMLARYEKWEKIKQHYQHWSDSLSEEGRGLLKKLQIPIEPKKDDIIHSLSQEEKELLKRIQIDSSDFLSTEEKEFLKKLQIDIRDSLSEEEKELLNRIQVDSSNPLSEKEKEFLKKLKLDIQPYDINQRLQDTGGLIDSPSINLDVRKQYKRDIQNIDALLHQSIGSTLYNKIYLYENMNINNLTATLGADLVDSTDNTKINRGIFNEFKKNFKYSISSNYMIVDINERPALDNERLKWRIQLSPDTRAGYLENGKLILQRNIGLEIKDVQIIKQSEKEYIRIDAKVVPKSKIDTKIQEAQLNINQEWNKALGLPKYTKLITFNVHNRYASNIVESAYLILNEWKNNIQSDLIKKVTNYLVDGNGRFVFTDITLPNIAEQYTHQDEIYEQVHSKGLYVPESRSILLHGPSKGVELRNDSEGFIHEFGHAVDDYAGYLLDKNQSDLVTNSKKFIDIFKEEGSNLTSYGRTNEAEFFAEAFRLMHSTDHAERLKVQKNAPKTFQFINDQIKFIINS
Sequence of AP-2 complex subunit beta (Homo sapiens) (P63010 whole entry, looked up, one chain of several): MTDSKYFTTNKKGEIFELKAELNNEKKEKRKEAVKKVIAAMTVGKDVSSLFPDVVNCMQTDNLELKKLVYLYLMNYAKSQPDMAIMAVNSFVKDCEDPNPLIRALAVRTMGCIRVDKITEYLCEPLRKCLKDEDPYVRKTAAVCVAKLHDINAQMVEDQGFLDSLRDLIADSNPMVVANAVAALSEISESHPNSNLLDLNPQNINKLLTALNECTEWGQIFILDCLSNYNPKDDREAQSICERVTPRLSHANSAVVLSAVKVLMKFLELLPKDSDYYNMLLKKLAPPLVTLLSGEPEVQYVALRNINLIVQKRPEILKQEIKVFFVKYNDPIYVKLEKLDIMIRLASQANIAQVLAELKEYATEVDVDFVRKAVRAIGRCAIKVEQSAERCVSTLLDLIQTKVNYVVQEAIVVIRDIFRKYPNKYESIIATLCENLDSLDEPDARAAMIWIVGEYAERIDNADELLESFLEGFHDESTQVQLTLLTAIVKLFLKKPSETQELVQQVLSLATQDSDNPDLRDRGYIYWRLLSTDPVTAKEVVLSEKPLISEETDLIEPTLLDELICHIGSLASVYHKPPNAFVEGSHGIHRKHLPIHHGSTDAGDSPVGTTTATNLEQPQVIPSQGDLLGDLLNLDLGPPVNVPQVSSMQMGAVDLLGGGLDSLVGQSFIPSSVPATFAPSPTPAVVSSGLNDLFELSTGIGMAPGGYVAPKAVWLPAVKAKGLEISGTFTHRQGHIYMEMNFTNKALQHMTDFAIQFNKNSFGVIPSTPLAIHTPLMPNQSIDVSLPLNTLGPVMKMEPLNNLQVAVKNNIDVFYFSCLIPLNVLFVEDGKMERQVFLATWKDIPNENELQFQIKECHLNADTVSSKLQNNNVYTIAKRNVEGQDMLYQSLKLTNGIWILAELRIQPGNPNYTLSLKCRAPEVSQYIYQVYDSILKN
Sequence of Botulinum neurotoxin type A (Clostridium botulinum) (P0DPI0 whole entry, looked up): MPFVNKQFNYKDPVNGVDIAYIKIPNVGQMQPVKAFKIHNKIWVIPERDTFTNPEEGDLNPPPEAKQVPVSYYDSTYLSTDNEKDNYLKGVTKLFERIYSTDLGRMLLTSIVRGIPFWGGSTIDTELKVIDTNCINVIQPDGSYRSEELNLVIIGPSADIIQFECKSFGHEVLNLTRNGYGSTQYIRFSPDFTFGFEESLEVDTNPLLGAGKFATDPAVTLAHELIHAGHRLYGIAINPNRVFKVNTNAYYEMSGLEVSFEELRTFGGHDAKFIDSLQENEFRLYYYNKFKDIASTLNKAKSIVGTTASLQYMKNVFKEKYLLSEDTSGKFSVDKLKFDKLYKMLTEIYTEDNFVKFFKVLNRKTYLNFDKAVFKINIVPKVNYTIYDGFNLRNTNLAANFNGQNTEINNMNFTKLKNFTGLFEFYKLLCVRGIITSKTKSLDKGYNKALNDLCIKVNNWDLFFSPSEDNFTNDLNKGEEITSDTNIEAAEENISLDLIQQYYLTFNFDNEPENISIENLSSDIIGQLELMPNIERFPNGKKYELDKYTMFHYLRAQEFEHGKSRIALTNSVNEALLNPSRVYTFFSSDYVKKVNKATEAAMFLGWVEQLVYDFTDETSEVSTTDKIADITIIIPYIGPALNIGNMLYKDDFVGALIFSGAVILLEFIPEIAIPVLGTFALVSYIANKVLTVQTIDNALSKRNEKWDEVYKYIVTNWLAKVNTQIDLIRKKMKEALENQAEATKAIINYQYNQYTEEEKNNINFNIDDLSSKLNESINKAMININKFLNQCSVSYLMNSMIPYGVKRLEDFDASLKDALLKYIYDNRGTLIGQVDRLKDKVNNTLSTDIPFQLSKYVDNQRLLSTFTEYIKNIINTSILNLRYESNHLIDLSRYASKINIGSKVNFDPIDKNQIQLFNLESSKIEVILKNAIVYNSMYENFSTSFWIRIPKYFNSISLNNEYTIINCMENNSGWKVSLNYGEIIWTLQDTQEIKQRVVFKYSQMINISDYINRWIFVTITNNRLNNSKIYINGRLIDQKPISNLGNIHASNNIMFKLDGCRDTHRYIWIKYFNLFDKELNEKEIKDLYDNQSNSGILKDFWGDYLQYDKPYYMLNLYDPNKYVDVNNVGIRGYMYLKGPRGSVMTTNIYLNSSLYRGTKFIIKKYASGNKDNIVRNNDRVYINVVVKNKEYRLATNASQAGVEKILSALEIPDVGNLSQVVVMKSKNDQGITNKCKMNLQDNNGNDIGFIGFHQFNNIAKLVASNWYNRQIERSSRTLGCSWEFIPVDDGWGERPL
Sequence of Integrin beta-1 (Homo sapiens) + Integrin alpha-4 (Homo sapiens) (P05556 whole entry, looked up): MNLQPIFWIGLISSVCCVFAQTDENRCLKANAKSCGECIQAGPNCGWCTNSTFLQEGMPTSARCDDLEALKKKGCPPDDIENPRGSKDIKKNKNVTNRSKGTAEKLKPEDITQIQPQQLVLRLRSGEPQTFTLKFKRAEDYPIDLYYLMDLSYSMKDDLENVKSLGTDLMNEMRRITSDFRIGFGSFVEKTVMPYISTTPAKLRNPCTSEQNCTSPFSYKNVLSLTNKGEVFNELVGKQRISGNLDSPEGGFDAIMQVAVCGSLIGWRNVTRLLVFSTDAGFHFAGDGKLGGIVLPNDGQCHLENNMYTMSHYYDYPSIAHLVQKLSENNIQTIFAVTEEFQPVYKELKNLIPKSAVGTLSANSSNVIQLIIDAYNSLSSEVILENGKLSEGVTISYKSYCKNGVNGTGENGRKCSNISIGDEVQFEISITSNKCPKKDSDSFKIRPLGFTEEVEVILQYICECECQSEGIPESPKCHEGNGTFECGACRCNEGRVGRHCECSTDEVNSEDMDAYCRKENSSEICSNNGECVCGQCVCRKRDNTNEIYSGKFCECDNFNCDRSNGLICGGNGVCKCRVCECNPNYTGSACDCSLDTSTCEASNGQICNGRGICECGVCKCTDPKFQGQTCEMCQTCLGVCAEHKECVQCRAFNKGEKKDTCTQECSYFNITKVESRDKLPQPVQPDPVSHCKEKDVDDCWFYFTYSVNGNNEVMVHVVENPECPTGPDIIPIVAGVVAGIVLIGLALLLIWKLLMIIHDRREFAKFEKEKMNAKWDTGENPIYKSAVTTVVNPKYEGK
Sequence of Integrin beta-1 (Homo sapiens) + Integrin alpha-4 (Homo sapiens) (P13612 whole entry, looked up): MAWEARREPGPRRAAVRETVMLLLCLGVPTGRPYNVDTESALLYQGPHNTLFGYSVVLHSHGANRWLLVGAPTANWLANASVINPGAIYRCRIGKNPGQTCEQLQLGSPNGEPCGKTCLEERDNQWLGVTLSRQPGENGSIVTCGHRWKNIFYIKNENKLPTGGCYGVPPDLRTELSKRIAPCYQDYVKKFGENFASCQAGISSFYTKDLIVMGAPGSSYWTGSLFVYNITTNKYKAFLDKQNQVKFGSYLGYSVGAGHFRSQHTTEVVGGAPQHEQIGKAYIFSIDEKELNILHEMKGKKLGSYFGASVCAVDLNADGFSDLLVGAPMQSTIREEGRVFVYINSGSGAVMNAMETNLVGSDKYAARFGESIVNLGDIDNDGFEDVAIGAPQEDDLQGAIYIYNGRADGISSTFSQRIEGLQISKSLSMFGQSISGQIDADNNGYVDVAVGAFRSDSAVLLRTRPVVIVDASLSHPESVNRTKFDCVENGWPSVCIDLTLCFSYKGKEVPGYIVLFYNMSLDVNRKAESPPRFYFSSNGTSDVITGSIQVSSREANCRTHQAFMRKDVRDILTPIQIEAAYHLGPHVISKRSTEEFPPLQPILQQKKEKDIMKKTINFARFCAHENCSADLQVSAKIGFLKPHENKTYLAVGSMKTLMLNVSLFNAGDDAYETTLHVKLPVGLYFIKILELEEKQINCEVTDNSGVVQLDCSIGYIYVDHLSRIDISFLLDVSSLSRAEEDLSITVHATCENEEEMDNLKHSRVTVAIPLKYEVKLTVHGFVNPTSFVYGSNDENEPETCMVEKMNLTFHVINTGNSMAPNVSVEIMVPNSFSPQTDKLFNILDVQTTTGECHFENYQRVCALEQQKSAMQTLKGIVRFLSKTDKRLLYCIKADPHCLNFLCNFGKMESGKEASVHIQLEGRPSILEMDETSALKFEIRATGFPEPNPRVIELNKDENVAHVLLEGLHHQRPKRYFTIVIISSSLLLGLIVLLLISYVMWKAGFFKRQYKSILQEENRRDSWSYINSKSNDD

NCC(O)c1ccc(O)cc1 (centres undefined)
66.5%: double positive events [1]
inactive: vesicle binding response [1] 150% | inhibition [2] -2.27% | superoxide response (% of plate) [3] 94.8% | aptamer binding inhibition [4] 2% | inhibition [5] -8.51% | response [6] 2.02% | binding (% of control) [7] 103% | inhibition [8] 1.9% | inhibition [9] 1% | inhibition [10] 6% | efflux inhibition (fraction of control) [11] -0.35 | inhibition [12] 8% | differentiation response [13] 2.46%

c1cnc2c(c1)ccc1ncccc12
active: response [6] 21.4%
inactive: vesicle binding response [1] 165% | inhibition [2] 0.59% | superoxide response (% of plate) [3] 83.3% | aptamer binding inhibition [4] 8% | inhibition [5] -6.24% | binding (% of control) [7] 102% | inhibition [8] -4.1% | inhibition [9] -0.7% | inhibition [10] -2.4% | efflux inhibition (fraction of control) [11] 0.08 | inhibition [12] 4% | differentiation response [13] -17.8%
64.8%: double positive events [1]

COc1ccc2c3c([nH]c2c1)C(C)=NCC3
inactive: vesicle binding response [1] 218% | inhibition [2] -16.1% | superoxide response (% of plate) [3] 102% | aptamer binding inhibition [4] -10% | inhibition [5] 10.6% | response [6] -11.3% | binding (% of control) [7] 172% | inhibition [8] -22.6% | inhibition [9] -5.4% | inhibition [10] -104% | efflux inhibition (fraction of control) [11] -0.24 | inhibition [12] -229% | differentiation response [13] 20.8%
57.1%: double positive events [1]

Nc1ccc([As](=O)(O)O)cc1
inactive: vesicle binding response [1] 190% | inhibition [2] 7.22% | superoxide response (% of plate) [3] 108% | aptamer binding inhibition [4] 2% | inhibition [5] -9.89% | response [6] -3.63% | binding (% of control) [7] 99.6% | inhibition [8] -3.5% | inhibition [9] -1.7% | inhibition [10] 6.8% | efflux inhibition (fraction of control) [11] -0.35 | inhibition [12] 3% | differentiation response [13] -0.2%
53.2%: double positive events [1]

CCC(C)N1C(=O)/C(=C\c2cnc(N(C)C)nc2)C(=O)NC1=S (centres undefined)
90.2%: GFP response, % of DMSO [16, 18]
98.4%: GFP response vs DMSO [14, 17]
114%: GFP response, % of DMSO [16, 17]
93.8%: GFP response vs DMSO [14, 18]
inactive: GFP response vs DMSO [14] 104% | GFP response relative to DMSO [15] 97.4% | GFP response, % of DMSO [16] 106%

CN1[C@@H]2CC[C@H]1CC(OC(=O)C1C=Nc3ccccc31)C2 (some centres undefined)
52.3%: double positive events [1]
inactive: vesicle binding response [1] 136% | inhibition [2] 20.3% | superoxide response (% of plate) [3] 111% | aptamer binding inhibition [4] 0% | inhibition [5] -15.4% | response [6] -15% | binding (% of control) [7] 93.3% | inhibition [8] 1.4% | inhibition [9] -0.6% | inhibition [10] 4.3% | efflux inhibition (fraction of control) [11] -0.2 | inhibition [12] 7% | differentiation response [13] -3.43%

C[C@]12CC[C@@H]3c4ccc(O)c(O)c4CC[C@H]3[C@@H]1CC[C@@H]2O
inactive: vesicle binding response [1] 107% | inhibition [2] 27.7% | superoxide response (% of plate) [3] 101% | aptamer binding inhibition [4] -1% | inhibition [5] 1.47% | response [6] -0.32% | binding (% of control) [7] 108% | inhibition [8] 0.2% | inhibition [9] -0.1% | inhibition [10] 2% | efflux inhibition (fraction of control) [11] -0.28 | inhibition [12] 7% | differentiation response [13] 3.03%
51%: double positive events [1]

O=C1CSC2N1CCNC21CCCCC1 (centres undefined)
64.1%: double positive events [1]
active: efflux inhibition (fraction of control) [11] 1.11
inactive: vesicle binding response [1] 191% | inhibition [2] -31.6% | aptamer binding inhibition [4] 0% | inhibition [5] 4.77% | response [6] 2.26% | binding (% of control) [7] 112% | inhibition [8] -1% | inhibition [9] 1% | inhibition [10] -3.4% | inhibition [12] 42% | differentiation response [13] 28.6%

CC/C(=C\C=C\[C@@H]1C=C[C@@H]2CCC[C@H]2[C@@H]1C(=O)c1ccc[nH]1)[C@@H]1O[C@@H]([C@@H](C)C(=O)O)CC[C@@H]1C
60.2%: double positive events [1]
inactive: vesicle binding response [1] 275% | inhibition [2] -7.08% | superoxide response (% of plate) [3] 94% | aptamer binding inhibition [4] 2% | inhibition [5] 0.83% | response [6] -0.4% | binding (% of control) [7] 107% | inhibition [8] 1.9% | inhibition [9] 0.5% | inhibition [10] -4.4% | efflux inhibition (fraction of control) [11] 0 | inhibition [12] -1% | differentiation response [13] -4%

CC12CCC3C(CC=C4CC5(CCC43C)OCCO5)C1CCC2=O (centres undefined)
65.4%: double positive events [1]
inactive: vesicle binding response [1] 179% | inhibition [2] -9.06% | superoxide response (% of plate) [3] 95.3% | aptamer binding inhibition [4] 3% | inhibition [5] -3.19% | response [6] 0.24% | binding (% of control) [7] 108% | inhibition [8] 4.6% | inhibition [9] -0.8% | inhibition [10] 3.9% | efflux inhibition (fraction of control) [11] -0.24 | inhibition [12] 15% | differentiation response [13] -4.09%

Cn1c(=O)c2[nH]cnc2n(C)c1=O
inactive: inhibition [8] 2.7% | inhibition [9] -2%

CC(=O)OCC(=O)[C@@]12OC(C)(C)O[C@@H]1C[C@H]1[C@@H]3C[C@H](F)C4=CC(=O)C=C[C@]4(C)[C@@]3(F)[C@@H](O)C[C@@]12C
inactive: inhibition [8] -3.5% | inhibition [9] -1.4%

O=C(O)c1[nH]c(=O)[nH]c(=O)c1F
inactive: GFP response vs DMSO [14] 96.9% | GFP response relative to DMSO [15] 100% | GFP response, % of DMSO [16] 100%
95.6%: GFP response vs DMSO [14, 18]
100%: GFP response relative to DMSO ([15]; measured here: mother cell gate response) | GFP response, % of DMSO [16, 18]
97.5%: GFP response relative to DMSO ([15]; measured here: daughter cell gate response)
99.3%: GFP response, % of DMSO [16, 17]
97.6%: GFP response vs DMSO [14, 17]

COc1cc(/C=C2\C(=O)NC(=O)N(c3ccccc3)C2=O)c([N+](=O)[O-])cc1OC
61.7%: double positive events [1]
inactive: vesicle binding response [1] 106% | inhibition [2] 13.7% | superoxide response (% of plate) [3] 102% | aptamer binding inhibition [4] 3% | inhibition [5] 5.39% | response [6] 3.62% | binding (% of control) [7] 105% | inhibition [8] -4.1% | inhibition [9] -1.1% | inhibition [10] -1.8% | efflux inhibition (fraction of control) [11] -0.09 | inhibition [12] -21% | differentiation response [13] -8.96%
